Among the data in PubChem BioAssay (NCI) are growth values, retold here.

Test systems include HCT-15 colon; HT29 colon; SNB-75 CNS; SNB-19 CNS; PC-3 prostate; SK-MEL-5 melanoma; UACC-62 melanoma; LOX IMVI melanoma; SK-MEL-28 melanoma; EKVX NSCLC; SN12C renal; UO-31 renal; TK-10 renal; ACHN renal; CAKI-1 renal; CCRF-CEM leukemia; MOLT-4 leukemia; SK-MEL-2 melanoma; A498 renal; U251 CNS.
Test in all cases: NCI-60 one-dose screen, 48 h (100 = growth as untreated, 0 = no growth, -100 = all killed)
Conditions in all cases: 10 µM unless noted

The structures appear in SMILES notation. The panel holds about 83,000 compounds, 20% with a hit somewhere; the sample as a whole holds those more often.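 Compound tested at a single concentration for 48 hours in 96-well plates; a percent growth value below 10 was scored as active.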 Unmarked numbers belong to inactive results. Calls of active or inactive are those of the source.

On to `N#Cc1c(Nc2ccccc2)nn2c(-c3ccc([N+](=O)[O-])cc3)ccnc12`, for which the growth with HCT-15 colon was 99.3%; with HT29 colon, 103%; in the assay on SNB-75 CNS, 102%; in the assay with SNB-19 CNS it was 100%; with PC-3 prostate, 103%; with SK-MEL-5 melanoma it was 88.6%. The growth is 93.3% with UACC-62 melanoma; 93.7% in the assay with LOX IMVI melanoma; 100% in the assay on SK-MEL-28 melanoma; 99.5% in the assay on EKVX NSCLC; 104% with SN12C renal; 84% with UO-31 renal. In addition, the growth in the assay on TK-10 renal was 98%; in the assay on ACHN renal, 102%; in the assay on CAKI-1 renal it was 91.9%; in the assay on CCRF-CEM leukemia, 104%; with MOLT-4 leukemia it was 105%.

With `Nc1cc(-c2c[nH]c3ccc(Br)cc23)nc2cc(-c3c[nH]c4ccc(Br)cc34)nn12`, the growth in the assay on HCT-15 colon is 2.64% (active); in the assay with HT29 colon it was -33.8% (active); in the assay with SNB-75 CNS, 41.9%; in the assay with SNB-19 CNS it was 41.2%; in the assay with PC-3 prostate, 14.5%; with SK-MEL-5 melanoma, 36.7%. Also, the growth was 11.6% in the assay with UACC-62 melanoma; -52.8% (active) in the assay with LOX IMVI melanoma; 49.9% in the assay with SK-MEL-28 melanoma; -43.7% (active) in the assay with SK-MEL-2 melanoma; 31.7% with EKVX NSCLC; 26.8% with SN12C renal. In addition, the growth is 41.3% in the assay with UO-31 renal; 35.7% in the assay with TK-10 renal; 7.87% (active) with ACHN renal; 21.1% in the assay with CAKI-1 renal; 7.08% (active) in the assay with A498 renal; 7.39% (active) with CCRF-CEM leukemia. Further, the growth in the assay on MOLT-4 leukemia is -3.94% (active).

As for `Cc1ccc(-c2nn(-c3ccccc3)cc2/C=C/C(=O)c2ccc(NC(=O)CCCCCCC(=O)NO)cc2)cc1`, the growth with HCT-15 colon was 68%; in the assay with HT29 colon, 61.4%; in the assay with SNB-19 CNS, 81.9%; with U251 CNS, 79.2%; in the assay with PC-3 prostate it was 74.6%; with SK-MEL-5 melanoma, 91.7%. Also, the growth is 53.3% in the assay with UACC-62 melanoma; 62.2% with LOX IMVI melanoma; 89% in the assay with SK-MEL-28 melanoma; 88.2% with SK-MEL-2 melanoma; 85.8% in the assay on EKVX NSCLC; 73.5% in the assay on SN12C renal. Moreover, the growth is 52.2% with UO-31 renal; 70.2% with TK-10 renal; 87.9% with ACHN renal; 58.1% in the assay with CAKI-1 renal; 58.2% in the assay with A498 renal; 38.8% in the assay with CCRF-CEM leukemia. For the same compound, in the assay on MOLT-4 leukemia, the growth is 38.5%.

Consider `CNc1ncc2cc(-c3ccc(-c4ncccc4F)cc3Cl)c(=O)n(CC3OCC(N)CO3)c2n1` (configuration not stated), for which the growth with HCT-15 colon was 87.5%; in the assay with HT29 colon, 48.1%; with SNB-75 CNS, 24%; in the assay on SNB-19 CNS, 69%; in the assay on PC-3 prostate, 81.9%; in the assay with SK-MEL-5 melanoma, 82.6%. Also, the growth in the assay on UACC-62 melanoma was 78.6%; in the assay on LOX IMVI melanoma it was 32.3%; with SK-MEL-28 melanoma, 92.9%; in the assay on SK-MEL-2 melanoma it was 93.5%; in the assay with EKVX NSCLC it was 57.6%; in the assay with SN12C renal, 59.8%. Also, the growth with UO-31 renal is -12.3% (active); in the assay with TK-10 renal it was 13.1%; with ACHN renal, 40.9%; with CAKI-1 renal, 0.298% (active); in the assay with A498 renal, 6.43% (active); in the assay on CCRF-CEM leukemia, 78.1%. In addition, the growth in the assay on MOLT-4 leukemia is 57.8%.

In the case of `COc1cc(Cn2cc3c(c2)-c2onc(CN4CCCC4)c2CC3)cc(OC)c1OC`, the growth is 94.7% in the assay on HCT-15 colon; 105% in the assay on HT29 colon; 104% in the assay on SNB-75 CNS; 90.6% in the assay on SNB-19 CNS; 92.5% in the assay on PC-3 prostate; 79.8% in the assay with SK-MEL-5 melanoma. The growth in the assay with UACC-62 melanoma was 81.2%; in the assay on LOX IMVI melanoma, 97.6%; with SK-MEL-28 melanoma it was 95.2%; with SK-MEL-2 melanoma, 101%; with EKVX NSCLC, 75.9%; with SN12C renal it was 96.7%. Further, the growth was 78.1% in the assay with UO-31 renal; 111% in the assay on TK-10 renal; 97.5% in the assay with ACHN renal; 91.7% in the assay on CAKI-1 renal; 89% in the assay with CCRF-CEM leukemia; 91.8% with MOLT-4 leukemia.

Turning to `CCN1CCN(Cc2cn(-c3ccc(S(N)(=O)=O)cc3)nn2)CC1`, the growth with HCT-15 colon is 104%; with HT29 colon, 102%; in the assay on SNB-19 CNS, 105%; in the assay on U251 CNS, 109%; with PC-3 prostate, 97.8%; in the assay on SK-MEL-5 melanoma it was 103%. Moreover, the growth in the assay on UACC-62 melanoma is 98.1%; in the assay with LOX IMVI melanoma, 102%; with SK-MEL-28 melanoma it was 116%; with SK-MEL-2 melanoma it was 115%; with EKVX NSCLC, 103%; in the assay on SN12C renal it was 104%. The growth is 94% in the assay on UO-31 renal; 108% in the assay on TK-10 renal; 108% in the assay with ACHN renal; 96.5% in the assay on CAKI-1 renal; 103% in the assay on A498 renal; 104% with CCRF-CEM leukemia. Moreover, in the assay with MOLT-4 leukemia, the growth is 104%.

With `CCO/C=N/C1=C(C#N)C(c2ccc(F)cc2)c2sc3c(C)cccc3c2O1` (configuration not stated), the growth is 11.9% in the assay with HCT-15 colon; 9.76% (active) in the assay on HT29 colon; 18.2% in the assay on SNB-19 CNS; 21.8% with U251 CNS; 14.5% in the assay on PC-3 prostate; 4.34% (active) in the assay on SK-MEL-5 melanoma. In addition, the growth in the assay on UACC-62 melanoma is 12.8%; in the assay on LOX IMVI melanoma, 9.65% (active); in the assay on SK-MEL-28 melanoma it was 56.2%; in the assay with SK-MEL-2 melanoma, 42.7%; in the assay on EKVX NSCLC, 44.6%; with SN12C renal, 17.3%. Also, the growth in the assay with UO-31 renal is 27.9%; in the assay on TK-10 renal, 66.4%; with ACHN renal, 23.1%; in the assay with CAKI-1 renal, 28.4%; in the assay with A498 renal it was -0.888% (active); in the assay on CCRF-CEM leukemia, 21.1%. Moreover, the growth in the assay on MOLT-4 leukemia is 23.1%.

As to `O=S(=O)(Nc1ccc(I)cc1Cl)c1ccc(-c2cnc(C3CC3)o2)cc1`, the growth was 30.7% in the assay on HCT-15 colon; 15.9% in the assay on HT29 colon; 45.9% in the assay with SNB-19 CNS; 35.2% in the assay with U251 CNS; 34% with PC-3 prostate; 40.2% in the assay on SK-MEL-5 melanoma. The growth in the assay with UACC-62 melanoma was 39%; in the assay with SK-MEL-28 melanoma it was 53.8%; with SK-MEL-2 melanoma, 71.6%; with EKVX NSCLC, 54.2%; in the assay with SN12C renal it was 42.5%; with UO-31 renal, 50.9%. In addition, the growth in the assay on TK-10 renal was 89.3%; in the assay with ACHN renal it was 49.2%; with CAKI-1 renal, 39.1%; with CCRF-CEM leukemia, 25.2%; with MOLT-4 leukemia, 45%.
